# Screening results deposited in PubChem by National Center for Advancing Translational Sciences (NCATS).
# The list is not random: actives were taken first. Their share in the collection is about 2.6%.
# ClpP mod = qHTS Assay for Activators of ClpP; Potency, µM (top dose mostly 57.5 µM), for inactives: at the top dose activity change, negative = active; 340,000 compounds, 1.9% hits; AID 651965, 2013; purified B. subtilis ClpP, FRET peptide cleavage, 20 min; ATP-dependent Clp protease proteolytic subunit (Bacillus subtilis (strain 168)), P80244; active = well fitted falling curve with a large enough effect; inconclusive = small, poorly fitted or top-dose-only effect; inactive = no such curve, though single readings can be large or run the other way; also: potency is read from the fitted curve at half-maximal effect; the source files actives as falling curves though it sought activators and does not explain the sign; nearly all actives have a fitted effect of over 65% in size
#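 FRET quenching reversal measured ClpP activation: 10 microg/mL B. subtilis ClpP at pH 8 with the FRET-FV decapeptide, read at 430 nm after 320 nm excitation. The 20-min minus 0-min signal was scaled between DMSO/no-enzyme wells and ADEP (5.8 microM final).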
# KCNH2 WT inh = qHTS for Inhibitors of KCHN2 3.1: Wildtype qHTS; Voltage-gated inwardly rectifying potassium channel KCNH2 (Homo sapiens), Q12809; U2OS, BacMam KCNH2, thallium flux FluxOr; hits give low values; activity change, % at 1.84 µM; 340,000 compounds, 0.37% hits;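 active = maximum activity change below -70%; inconclusive = maximum activity change between -70% and -50%; inactive = maximum activity change above -50%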; also: % is scaled to controls: 0 for no effect and ±100 for the full control effect
#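 U2OS cells were transduced with wild-type KCNH2 virus (2.03 x 10^8 / mL) for 4 h at room temperature, then cultured overnight at 37 C. Thallium flux was read with FluxOr dye. Rate constants were normalized to DMSO controls.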
# KCNH2 3.1 block = qHTS for Inhibitors of KCHN2 3.1: Mutant qHTS. AID 720553, 2013. 340,000 compounds, 0.95% hits. activity change, % (tested at about 1.8 µM). U2OS KCNH2 3.1, thallium flux FluxOr; hits give low values;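 active = maximum activity change below -70%; inconclusive = maximum activity change from -70% to -50%; inactive = maximum activity change above -50%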;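 also: thallium influx rate constant from kinetic fluorescence after stimulation buffer; % is scaled to controls: 0 for no effect and ±100 for the full control effect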
#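 Steps: virus added to U2OS suspension (4 h, RT, dark); medium with 10% FBS added, cells plated, 37 C overnight; FluxOr/Red40 loading buffer 45 min RT; stimulation buffer, 2 min kinetic read; rate constant normalized.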
# p53 reactivation = qHTS assay for re-activators of p53 using a Luc reporter; H1299 p53-A138V BP100-luciferase reporter, luminescence, 24 h; Potency, µM (top dose mostly 92.2 µM), for the others: at the highest dose activity change, positive = activation, actives largely listed as activators; 320,000 compounds, 0.063% hits; AID 504706, 2011; active = well fitted activation curve with a large enough effect; inconclusive = small, poorly fitted or top-dose-only effect; inactive = no such curve, though single readings can be large or run the other way; also: potency is read from the fitted curve at half-maximal effect; % of control where 0% means no effect; nearly all actives have a fitted effect of over 45% in size
#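 H1299 (p53-null), stable ts p53-A138V + BP100-Luc; 1000 cells/well, Opti-MEM/10% FBS; cpd 4 pt, 1:5; 24 h, 37 deg C, 5% CO2; detection reagent 10 min RT; luminescence.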
# TRPV1 ag = HTS Assay for Compounds that Act as Agonists of the Vanilloid Receptor 1. Transient receptor potential cation channel subfamily V member 1 (Homo sapiens), Q8NER1. TRPV1-expressing cells, Fluo-8 calcium influx, agonist mode. activation, % at 8.33 µM. 320,000 compounds, 0.19% hits; in the data active = activation above about 80%; inconclusive = between about 30% and that limit; also: 0% is about no effect
#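 TRPV1-expressing cells were cultured overnight at 35.5C and loaded with Fluo-8 calcium dye for 40 to 90 min at room temperature. After a 10 s baseline, compound was added and calcium influx was read kinetically for 3 min (ex 480/em 520 nm).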
# TRPV1 potentiator = HTS Assay for Compounds that Act as Potentiators of the Vanilloid Receptor 1 | Transient receptor potential cation channel subfamily V member 1 (Homo sapiens), Q8NER1 | TRPV1-expressing cells, Fluo-8 calcium influx, capsaicin EC20 potentiation | potentiation, % at 8.33 µM | 320,000 compounds, 0.02% hits; in the data active = potentiation above about 80%; inconclusive = between about 30% and that limit; also: 0% is about no effect
#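 TRPV1-expressing cells were cultured overnight at 35.5C and loaded with Fluo-8 calcium dye for 40 to 90 min at room temperature. After a 10 s baseline, compound was added and calcium influx was read kinetically for 3 min (ex 480/em 520 nm).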
# An asterisk follows results filed as active; ? = inconclusive; nt = no result given; + = active, no number.
SMILES,ClpP mod,KCNH2 WT inh,KCNH2 3.1 block,p53 reactivation,TRPV1 ag,TRPV1 potentiator
OC1COC(c2ccccc2)OC1C(O)C1OC(c2ccccc2)OCC1O (configuration not stated),nt,2,13,nt,nt,nt
O=C(Cn1c(-c2ccco2)nc2ccccc21)N1CCCCC1,16µM*,4,-8,0%,-8,-1
COc1ccc(-c2nc(CSCC(=O)NCCC(C)C)c(C)o2)cc1OC,28µM*,nt,nt,nt,nt,nt
O=C(CNC(=O)/C(=C\c1ccccc1)NC(=O)c1ccc(Br)cc1)OCc1ccccc1,-1%,-42,?,-3%,-3,3
CCCCN(C)C(=O)CCC(=O)Nc1ccc2nc(N3CCOCC3)cc(C)c2c1,7.9µM*,0,8,?,2,14
CCN(c1ccc(NC(=O)c2ccc(Cl)nc2)cc1)C(C)C,1%,-14,15,7%,84*,-11
COc1ccc(CN2CCN(Cc3c[nH]c4ccccc34)CC2)c(OC)c1,-6%,36,-102*,nt,nt,nt
Cc1ccc(C(=O)N/C(=C\c2ccc(Cl)cc2)C(=O)NCCN2CCOCC2)cc1,nt,-93*,?,-1%,-7,8
Cc1c(C)n(C)c2ccc(C(=O)NCCCN3CCCC3)cc12,-19%,8,-97*,-11%,18,1
CCOC(=O)c1c(NC(=O)c2ccccc2C(=O)O)sc2c1CCCC2,-1%,-3,-7,nt,-17,21
O=C(CN1CCN(c2ccccc2)CC1)c1ccc2cc[nH]c2c1,?,20,-19,3%,24,-17
O=C(NNC(=O)c1cc2ccccc2cc1O)Nc1ccc(Br)cc1,28µM*,-13,nt,-2%,1,12
COc1ccc(S(=O)(=O)N(Cc2nc(-c3ccc(Cl)cc3)no2)C2CCCCC2)cc1,-3%,nt,nt,nt,nt,nt
Cc1cc(Cl)ccc1OCCCC(=O)N1CCOCC1,-1%,-6,-11,?,?,-14
Cc1cccc(C)c1NC(=O)C(c1ccc(C(F)(F)F)cc1)n1c(=O)c(-c2cc3ccccc3[nH]2)nc2ccccc21 (configuration not stated),18%,nt,nt,nt,nt,nt
CCN1CCN(c2ccc(S(=O)(=O)N3CCCCC3)cc2NC(=O)/C=C/c2ccc([N+](=O)[O-])cc2)CC1,nt,-43,-76*,?,-6,-2
CCCn1c(N)c(C(=O)CN(C)CC(=O)Nc2cc(C)ccc2C)c(=O)[nH]c1=O,-5%,-2,-70*,6%,2,4
O=C1CCNc2cc3ccccc3cc21,28µM*,2,1,-11%,-6,4
Cc1ccc(-c2ccc(=O)n(CC(=O)NCc3ccco3)n2)cc1,-13%,7,2,-4%,nt,nt
COc1ccc(NC(=O)CCc2c(C)nc3c(c2C)c(=O)n(C)c(=O)n3C)c(OC)c1,-5%,nt,nt,nt,nt,nt
O=C(CN1CCN(C/C=C/c2ccccc2)CC1)NCc1ccccc1,1%,nt,-91*,-4%,4,1
Cc1ccc(CNC(=O)C2CCN(S(=O)(=O)c3ccc(F)cc3)CC2)cc1,0%,nt,nt,nt,nt,nt
CCOc1ccc2c(c1)C(C)=CC(C)(C)N2,4%,-1,-4,4%,4,-10
Cc1ccc2occ(/C=N/NC(=O)c3ccccc3O)c(=O)c2c1,4%,14,9,21%,2,3
CC(=O)N/C(=C/c1ccc2c(c1)OCO2)C(=O)NC(Cc1ccccc1)C(=O)O (configuration not stated),32µM*,-3,0,nt,nt,nt
SMILES,ClpP mod,KCNH2 WT inh,KCNH2 3.1 block,p53 reactivation,TRPV1 ag,TRPV1 potentiator
CCc1ccc(CNC(=O)Cn2c(-c3cccs3)cc3cc(F)ccc32)cc1,5%,nt,nt,nt,nt,nt
OCCCCNCc1ccc(OCc2ccc(Cl)cc2Cl)cc1,0%,-17,-44,-50%,3,6
O=C1[C@H](Cc2ccccc2)NC/C=C\C[C@@H](c2ccco2)N1Cc1ccccc1,2%,nt,nt,nt,nt,nt
Cc1csc(NC(C)c2nc3cc(Cl)c(Cl)cc3n2CCCO)n1 (configuration not stated),-5%,-9,-80*,nt,nt,nt
CC(=O)Nc1ccc(S(=O)(=O)NCCC(=O)N2CCC(Cc3ccccc3)CC2)cc1,11µM*,-1,-9,-2%,-3,3
CCC1CN(C(=O)N2CCC(C(=O)NCc3ccccc3F)CC2)c2ccccc2O1 (configuration not stated),1%,nt,nt,nt,nt,nt
CCC(=O)Oc1ccc(C(=O)Nc2ccc3c(c2)C(=O)N(C2CCCCC2)C3=O)cc1,25µM*,-1,8,-2%,?,-5
COc1ccc(CN(C)CC(=O)Nc2ccc(N3CCOCC3)cc2)cc1OC,-16%,14,6,-14%,-8,9
Cc1ccc(OCC(O)CN2CCN(CC(O)COc3ccc(C)cc3)CC2)cc1 (configuration not stated),-1%,-9,?,-3%,7,-9
CCn1c(-c2nn(-c3ccccc3)ccc2=O)n[nH]c1=S,nt,+,-10,1%,-2,7
CN(c1ccccc1)S(=O)(=O)c1cccc(NC(=O)c2ccc(=O)[nH]n2)c1,25µM*,9,-2,2%,nt,nt
CC1(C)CC(=O)C2=C(C1)N(c1ccc(F)cc1)C(=O)C2(O)C(F)(F)F (configuration not stated),-1%,7,-120*,0%,-2,24
COc1ccc(/C=N/n2c(SC)nnc(C(C)(C)C)c2=O)cc1,0%,-3,0,-1%,22,-18
CCN(CC)C(=O)Cc1c(O)c2ccccc2[nH]c1=O,4%,-4,7,2%,2,4
CN(C)/C=C1\C=C2C(=O)c3ccccc3N2C1=O,0%,-22,10,8%,93*,-21
O=C(NCc1ccccc1)Nc1cccn(Cc2ccccc2F)c1=O,20µM*,-7,-4,16%,26,-9
CCOC(=O)N1CCN(Cc2nc(N)nc(Nc3ccc(OC)cc3)n2)CC1,0%,10,-32,-3%,0,-6
Cc1cccc(CC(=O)Nc2cccc(-c3nc4cccnc4s3)c2)c1,20µM*,nt,nt,nt,nt,nt
